From PubChem BioAssay AID504332 (National Center for Advancing Translational Sciences (NCATS), 2011)
About 31,000 (8.9%) of roughly 350,000 compounds were called active. Another 15% or so got no clear call; they are omitted. The sample holds actives, similar compounds and a random draw of the others, so the mix is not that of the screen. Unmarked numbers belong to inactive results. The call rests on the fitted dose curve; in most records, active means well fitted inhibition curve with a large enough effect; inconclusive means small, poorly fitted or top-dose-only effect; inactive means no such curve, though single readings can be large or run the other way.

target: Histone-lysine N-methyltransferase EHMT2 (Homo sapiens) (UniProt Q96KQ7); experiment: qHTS Assay for Inhibitors of Histone Lysine Methyltransferase G9a; conditions: G9a H3K9 monomethylation, AlphaScreen, 2 h; series mostly up to 59 µM; activity, negative = inhibition: at the top concentration; further: nearly all actives have a fitted effect of over 75% in size
In short: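 Step 1: enzyme (final 20 nM) with compound, 15 min RT. Step 2: substrate peptide 500 nM and SAM 20 uM, 2 h RT. Step 3: anti-H3K9me1 antibody and AlphaScreen beads, 10 min, then plate read.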
On the % scale 0 is the no-effect control and ±100 the full control effect; potency means the concentration at half of the fitted maximal effect.

Sequence of Histone-lysine N-methyltransferase EHMT2 (Homo sapiens) (Q96KQ7 913-1193 limits assumed): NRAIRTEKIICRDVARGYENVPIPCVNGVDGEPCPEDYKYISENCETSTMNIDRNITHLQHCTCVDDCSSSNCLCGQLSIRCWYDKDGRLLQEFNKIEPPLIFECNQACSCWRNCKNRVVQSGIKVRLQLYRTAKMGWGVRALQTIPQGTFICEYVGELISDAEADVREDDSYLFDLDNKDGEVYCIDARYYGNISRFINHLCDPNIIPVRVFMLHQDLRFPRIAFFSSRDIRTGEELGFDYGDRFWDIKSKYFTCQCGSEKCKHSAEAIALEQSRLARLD

First: COc1ccc(CNc2nc(-c3ccc(Cl)cc3)nn2S(=O)(=O)c2ccc(C)cc2)cc1
Second: CC(=O)Nc1cc(C(=O)NCc2ccc(F)cc2)ccc1Sc1ccc(F)cc1
The “activity, negative = inhibition” value of the first is higher: 8.34% for the first, -1.44% for the second.

Compared with Cc1cc(Cl)ccc1NC(=O)Cc1ccc(NC(=O)N2CCCCc3ccccc32)cc1, CCC(=O)N1CCc2cc(CNC(=O)Nc3ccccc3Cl)ccc21 is higher in “activity, negative = inhibition” value: 7.58% for the first, 10.3% for the second.

Going from Cc1ccccc1CNC(=O)CSc1nnc(C)c2c(C)n(-c3ccccc3)nc12 to CCN(CCCNC(=O)Cn1ncc2c([nH]c3ccccc32)c1=O)c1cccc(C)c1, the “activity, negative = inhibition” value falls from -26.6% to -28%.

First: CCCCNC(=O)CSc1nnc(-c2ccco2)n1C
Second: Cn1c(SCC(=O)Nc2nccs2)nnc1-c1cccnc1
The “activity, negative = inhibition” value of the first is lower: -12.7% for the first, -4.03% for the second.

First: Cc1cccc(Cn2c(=O)n(CCC(=O)NCCc3ccc(Cl)cc3)c(=O)c3sccc32)c1
Second: Cc1ccc(-n2c(=O)c3cccnc3n2CC(=O)NCc2ccc(F)cc2)cc1C
The “activity, negative = inhibition” value of the first is lower: -34.7% for the first, 5.6% for the second.

Going from Cc1cccc(C(=O)NCCCN(C)CCCNC(=O)c2cccc(C)c2)c1 to Cc1ccc2nc(-c3ccc(C)c(NC(=O)Cc4ccccc4)c3)oc2c1, the “activity, negative = inhibition” value falls from 10.2% to 9.96%.

Compared with CC(=O)Nc1cc(C(=O)NCc2ccc(F)cc2Cl)ccc1Sc1ccc(Cl)cc1, Cc1ccc(N(Cc2cc3ccccc3[nH]c2=O)C(=O)c2cccs2)cc1 is lower in “activity, negative = inhibition” value: -3.69% for the first, -5.43% for the second.

Going from Cc1oc2ccc(O)c(CN3CCOCC3)c2c1C(=O)Nc1cccc(Cl)c1C to Cc1oc2ncnc(N3CCCCC3)c2c1C(=O)N1CCN(c2cccc(Cl)c2)CC1, the “activity, negative = inhibition” value falls from 0.579% to -29.8%.

Going from Cn1nnnc1SCc1cc(=O)[nH]c2ccccc12 to CCn1c(SCC(=O)Nc2sc(C)c(C)c2C#N)nnc1C1CC1, the “activity, negative = inhibition” value falls from 13.3% to 9.74%.

Compared with COc1cc(OC)cc(C(=O)Nc2ccc3nc(Nc4cccc(C(F)(F)F)c4)cc(C)c3c2)c1, CCN(CC)C(=O)c1sc(NC(=O)c2ccco2)c(C#N)c1C is lower in “activity, negative = inhibition” value: -2.07% for the first, -19.4% for the second.

For Cc1ccc(-c2cnc(NCc3ccc(C(C)C)cc3)n2C)cc1, the Potency was 2.82 µM (active).
With O=C(Cc1ccc2c(c1)CCCC2)Nc1ccccc1Cl the Potency was 44.7 µM (active).
With CCc1nnc(NS(=O)(=O)c2ccc(NC(=S)NC(=O)/C=C/c3cccs3)cc2)s1 the Potency was 44.7 µM (active).
With Cn1c(SCC(=O)c2cccs2)nnc1-c1ccco1 the Potency was 50.1 µM (active).
In the case of Nn1c(SCC(=O)Nc2nccs2)nnc1-c1ccco1, the Potency is reported as 28.2 µM (active).
For CCN(CCCNC(=O)c1ccc2c(c1)NC(=O)CN2C)c1cccc(C)c1, the Potency was 7.94 µM (active).
CCN(CCCNC(=O)c1ccc(Sc2ccc(C)cc2)c(NC(C)=O)c1)c1cccc(C)c1 was tested, and the Potency was 12.6 µM (active).
For Cc1ccc(N(Cc2cc(=O)[nH]c3ccccc23)C(=O)CCl)cc1, the Potency was 11.2 µM (active).
With CC(=O)N(Cc1cc(=O)[nH]c2ccccc12)c1ccc(C)cc1C the Potency was 31.6 µM (active).
In the case of Cc1sc(NC(=O)C2=COCCO2)c(C#N)c1C, the Potency is reported as 11.2 µM (active).
For CCC(CC)c1nnc(NC(=O)C2=COCCO2)s1, the Potency was 39.8 µM (active).

First: Cc1ccc(-c2cnc(NC(=O)CCC(=O)N(C)Cc3ccccc3)n2C)cc1
Second: CCc1nnc(NS(=O)(=O)c2ccc(NS(=O)(=O)c3ccccc3)cc2)s1
The activity, negative = inhibition of the first is lower: -4.41% [at 12.7 µM] for the first, 2.62% [at 12.7 µM] for the second.

Compared with C=CCOc1ccc(/C=C/C(=O)OCC(=O)NCC2CCCO2)cc1 (stereo not given), CCC(NC(=O)c1cc(COc2ccc(F)c(F)c2)on1)c1ccncc1 (stereo not given) is higher in activity, negative = inhibition: 6.35% [at 12.7 µM] for the first, 13.4% [at 12.7 µM] for the second.

COc1ccc(S(=O)(=O)Nc2ccc3cn[nH]c3c2)cc1[N+](=O)[O-] gave an activity, negative = inhibition of -20.9% [at 12.7 µM].

Compared with CCOc1ccccc1OCC(=O)Nc1ccccc1C(=O)NC1CC1, CCCN(CC(=O)Nc1ccccc1OC)C(=O)CCC(=O)c1ccc(F)cc1 is higher in “activity, negative = inhibition” value: -41.6% [at 102 µM] for the first, 6.88% [at 102 µM] for the second.

Compared with Cc1nn(C(C)C(=O)NCCC2=CCCCC2)c(=O)c2nn(-c3ccccc3)c(C)c12 (stereo not given), CCC(CC)c1nnc(NC(=O)c2nn(C)c(=O)c3ccccc23)s1 is lower in “activity, negative = inhibition” value: 18.6% [at 102 µM] for the first, 1.31% [at 102 µM] for the second.

CCCC(=O)N1CCN(c2nnc(-c3ccc(C)cc3)c3ccccc23)CC1 and CCCN(CC(=O)Nc1ccccc1C)C(=O)c1cc(=O)[nH]c2ccccc12 are the same in “activity, negative = inhibition” value: -4.7% [at 102 µM] for the first, -4.7% [at 102 µM] for the second.

Going from CCc1nnc(NS(=O)(=O)c2ccc(NC(=S)NC(=O)c3cccs3)cc2)s1 to COc1cccc(OC)c1C(=O)Nc1nnc(C(C)C)s1, the “activity, negative = inhibition” value rises from -49.2% [at 102 µM] to -41.9% [at 102 µM].

Going from O=C(CCn1nnnc1CN1CCOCC1)N1CCC(c2ccccc2Cl)C1 (stereo not given) to CCOC(=O)CSc1nnc(-c2ccco2)n1C, the “activity, negative = inhibition” value falls from 68.2% [at 102 µM] to -7.88% [at 102 µM].

Compared with CCC(=O)N(Cc1cc2ccccc2[nH]c1=O)c1ccc(OC)cc1, O=C(N=C1SC2CS(=O)(=O)CC2N1c1cc(Cl)ccc1Cl)C1CC1 (stereo not given) is lower in “activity, negative = inhibition” value: 3.58% [at 102 µM] for the first, 0.566% [at 102 µM] for the second.

Work on CCc1cccc(C)c1NC(=O)CSc1nnc(-c2ccco2)n1N yielded an activity, negative = inhibition of 11.7% [at 0.501 µM].

COc1ccc(NC(=O)CN(C)C(=O)c2ccc(NC3CC3)c([N+](=O)[O-])c2)cc1 was tested, and the activity, negative = inhibition was -3.73% [at 2.33 µM].
